From the supplement of paper PMC6089552
Screen size: about 3,200 compounds; about 300 (9.4%) showed activity. The full list was thinned out, with actives kept by preference.

Tested on: A673/TR/shEF
Assay: cell viability (LOESS-normalised, relative to median of negative controls) (log2 ratio); higher = more viable cells (less compound effect), active = hit call of the paper (over 3 MAD below the median)
Details: treatment time: 72 h
In short: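 Doxycycline, present or absent from 24 h before compounds, was used to induce EWS-FLI1 shRNA knockdown in A673/TR/shEF Ewing sarcoma cells at 1,500 per well in 384-well plates. Cells then received library compounds at two or more concentrations, or DMSO controls, for three days. Viability was measured by CellTiter-Glo luminescence on an Envision reader, and per-plate LOESS correction, division by the negative-control median and log2 transformation followed.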

[1] = 0.25 µM, library screen: screen1, EWS-FLI1 expression: high (no doxycycline)
[2] = 0.25 µM, library screen: screen1, EWS-FLI1 expression: low (doxycycline-induced shRNA knockdown)
[3] = 2.5 µM, library screen: screen1, EWS-FLI1 expression: high (no doxycycline)
[4] = 2.5 µM, library screen: screen1, EWS-FLI1 expression: low (doxycycline-induced shRNA knockdown)
[5] = 0.103 µM, library screen: screen3, EWS-FLI1 expression: high (no doxycycline)
[6] = 0.103 µM, library screen: screen3, EWS-FLI1 expression: low (doxycycline-induced shRNA knockdown)
[7] = 0.25 µM, library screen: screen2, EWS-FLI1 expression: high (no doxycycline)
[8] = 0.25 µM, library screen: screen2, EWS-FLI1 expression: low (doxycycline-induced shRNA knockdown)
[9] = 0.308 µM, library screen: screen3, EWS-FLI1 expression: high (no doxycycline)
[10] = 0.308 µM, library screen: screen3, EWS-FLI1 expression: low (doxycycline-induced shRNA knockdown)
[11] = 0.926 µM, library screen: screen3, EWS-FLI1 expression: high (no doxycycline)
[12] = 0.926 µM, library screen: screen3, EWS-FLI1 expression: low (doxycycline-induced shRNA knockdown)
[13] = 2.5 µM, library screen: screen2, EWS-FLI1 expression: high (no doxycycline)
[14] = 2.5 µM, library screen: screen2, EWS-FLI1 expression: low (doxycycline-induced shRNA knockdown)
[15] = 2.8 µM, library screen: screen3, EWS-FLI1 expression: high (no doxycycline)
[16] = 2.8 µM, library screen: screen3, EWS-FLI1 expression: low (doxycycline-induced shRNA knockdown)
[17] = 8.3 µM, library screen: screen3, EWS-FLI1 expression: high (no doxycycline)
[18] = 8.3 µM, library screen: screen3, EWS-FLI1 expression: low (doxycycline-induced shRNA knockdown)
[19] = 25 µM, library screen: screen3, EWS-FLI1 expression: high (no doxycycline)
[20] = 25 µM, library screen: screen3, EWS-FLI1 expression: low (doxycycline-induced shRNA knockdown)

CC1C(=O)CC2CC1C2(C)C (centres undefined)
cell viability (log2) [1]: -0.106 (active) | cell viability (log2) [2]: 0.0655 (inactive) | cell viability (log2) [3]: 0.091 (inactive) | cell viability (log2) [4]: 0.103 (inactive)

NC(=O)c1ccccc1NC(=O)c1cc2ccccc2o1
cell viability (log2) [1]: 0.112 (inactive) | cell viability (log2) [2]: 0.167 (inactive) | cell viability (log2) [3]: 0.0735 (inactive) | cell viability (log2) [4]: 0.103 (inactive)

O=C(O)CCCCCCCCCCCCC1C=CCC1 (centres undefined)
cell viability (log2) [1]: 0.109 (inactive) | cell viability (log2) [2]: -0.0641 (inactive) | cell viability (log2) [3]: 0.133 (inactive) | cell viability (log2) [4]: 0.00345 (inactive)

CCC(C)[C@H]1O[C@]2(CC[C@@H]1C)CC1C[C@@H](C/C=C(\C)[C@@H](O[C@H]3C[C@H](OC)[C@@H](OC4C[C@H](OC)[C@@H](O)[C@H](C)O4)[C@H](C)O3)[C@@H](C)/C=C/C=C3\CO[C@@H]4[C@H](O)C(C)=C[C@@H](C(=O)O1)[C@]34O)O2.CO[C@H]1CC(O[C@H]2[C@H](C)O[C@@H](O[C@@H]3/C(C)=C/C[C@@H]4CC(C[C@]5(CC[C@H](C)[C@@H](C(C)C)O5)O4)OC(=O)[C@@H]4C=C(C)[C@@H](O)[C@H]5OC/C(=C\C=C\[C@@H]3C)[C@]54O)C[C@@H]2OC)O[C@@H](C)[C@@H]1O (some centres undefined)
cell viability (log2) [5]: 0.062 (inactive) | cell viability (log2) [6]: 0.111 (inactive) | cell viability (log2) [7]: 0.0727 (inactive) | cell viability (log2) [8]: 0.0714 (inactive) | cell viability (log2) [9]: -0.0408 (inactive) | cell viability (log2) [10]: 0.0112 (inactive) | cell viability (log2) [11]: -0.0851 (inactive) | cell viability (log2) [12]: -0.0397 (inactive) | cell viability (log2) [13]: -0.104 (active) | cell viability (log2) [14]: -0.0072 (inactive) | cell viability (log2) [15]: -0.279 (active) | cell viability (log2) [16]: -0.285 (active) | cell viability (log2) [17]: -0.239 (active) | cell viability (log2) [18]: -0.115 (active) | cell viability (log2) [19]: -3.03 (active) | cell viability (log2) [20]: -1.99 (active)

CO[C@H]1C[C@H](O[C@@H]2/C(C)=C/C[C@@H]3C[C@@H](C[C@]4(CC[C@H](C)[C@@H](C5CCCCC5)O4)O3)OC(=O)[C@@H]3C=C(C)/C(=N/O)[C@H]4OC/C(=C\C=C\[C@@H]2C)[C@]43O)O[C@@H](C)[C@@H]1O
cell viability (log2) [1]: 0.0971 (inactive) | cell viability (log2) [2]: 0.0732 (inactive) | cell viability (log2) [3]: 0.0965 (inactive) | cell viability (log2) [4]: 0.0106 (inactive)

Cc1cc(=O)c2c(O)c3c(cc2o1)OC(C)(C)CC3
cell viability (log2) [1]: -0.0169 (inactive) | cell viability (log2) [2]: 0.014 (inactive) | cell viability (log2) [3]: 0.0268 (inactive) | cell viability (log2) [4]: 0.147 (inactive)

CCC[C@H]1CC2=C(C[C@@H](CC)CC3=C1C(=O)OC3=O)C(=O)OC2=O
cell viability (log2) [1]: 0.0818 (inactive) | cell viability (log2) [2]: 0.0576 (inactive) | cell viability (log2) [3]: 0.117 (inactive) | cell viability (log2) [4]: 0.0649 (inactive)

Cc1sc2c(=O)n3c(nc2c1C(=O)NCCc1ccccc1)CCCCC3
cell viability (log2) [1]: 0.129 (inactive) | cell viability (log2) [2]: 0.0568 (inactive) | cell viability (log2) [3]: 0.167 (inactive) | cell viability (log2) [4]: 0.136 (inactive)

CC(C)CCC[C@@H](C)C1CC[C@H]2[C@@H]3CCC4=CC(=O)C=C[C@]4(C)[C@H]3CC[C@]12C (some centres undefined)
cell viability (log2) [1]: 0.107 (inactive) | cell viability (log2) [2]: 0.0599 (inactive) | cell viability (log2) [3]: 0.105 (inactive) | cell viability (log2) [4]: 0.0638 (inactive)

c1ccc([C@@H]2CCC[C@@H]2NC2=NCCCCCCCCCCC2)cc1
cell viability (log2) [7]: 0.117 (inactive) | cell viability (log2) [8]: 0.0677 (inactive) | cell viability (log2) [13]: 0.18 (inactive) | cell viability (log2) [14]: 0.156 (inactive)

CC1(C)C[C@@]23C(=O)CC[C@@H](O)C2(C)CC[C@H]13 (some centres undefined)
cell viability (log2) [1]: 0.0615 (inactive) | cell viability (log2) [2]: -0.0504 (inactive) | cell viability (log2) [3]: 0.0572 (inactive) | cell viability (log2) [4]: 0.0807 (inactive)

COc1c(O)cc(C2Oc3c(c(O)cc(O)c3[C@H]3c4c(O)cc(O)cc4O[C@H](c4ccc(O)cc4)[C@@H]3O)C[C@H]2O)cc1O (some centres undefined)
cell viability (log2) [5]: -0.000188 (inactive) | cell viability (log2) [6]: 0.0292 (inactive) | cell viability (log2) [9]: -0.0295 (inactive) | cell viability (log2) [10]: -0.00938 (inactive) | cell viability (log2) [11]: 0.0249 (inactive) | cell viability (log2) [12]: 0.0493 (inactive) | cell viability (log2) [15]: -0.0107 (inactive) | cell viability (log2) [16]: 0.0655 (inactive) | cell viability (log2) [17]: 0.0329 (inactive) | cell viability (log2) [18]: 0.11 (inactive) | cell viability (log2) [19]: 0.0402 (inactive) | cell viability (log2) [20]: 0.209 (inactive)

CN1CC[C@H](c2c(O)cc(O)c3c(=O)cc(-c4ccccc4Cl)oc23)[C@H](O)C1
cell viability (log2) [5]: -0.182 (active) | cell viability (log2) [6]: -0.0654 (inactive) | cell viability (log2) [9]: -0.451 (active) | cell viability (log2) [10]: -0.231 (active) | cell viability (log2) [11]: -1.4 (active) | cell viability (log2) [12]: -1.66 (active) | cell viability (log2) [15]: -3.54 (active) | cell viability (log2) [16]: -2.88 (active) | cell viability (log2) [17]: -4.29 (active) | cell viability (log2) [18]: -4.28 (active) | cell viability (log2) [19]: -4.33 (active) | cell viability (log2) [20]: -4.3 (active)

CC(=O)OC1CC[C@@]2(C)C(CC[C@]3(C)C2CCC2C4CC(C)(C)CCC4(C(=O)O)CC[C@]23C)C1(C)C (some centres undefined)
cell viability (log2) [1]: 0.0992 (inactive) | cell viability (log2) [2]: 0.055 (inactive) | cell viability (log2) [3]: 0.145 (inactive) | cell viability (log2) [4]: 0.119 (inactive)

CC(=O)Oc1cc(OC(C)=O)c2c(c1)OC(c1ccc(OC(C)=O)c(OC(C)=O)c1)C(OC(C)=O)C2 (centres undefined)
cell viability (log2) [1]: 0.1 (inactive) | cell viability (log2) [2]: 0.0336 (inactive) | cell viability (log2) [3]: 0.18 (inactive) | cell viability (log2) [4]: 0.104 (inactive)

CC(C)(O)[C@@H]1Cc2cc3ccc(=O)oc3cc2O1
cell viability (log2) [1]: 0.0301 (inactive) | cell viability (log2) [2]: -0.0352 (inactive) | cell viability (log2) [3]: 0.107 (inactive) | cell viability (log2) [4]: 0.0444 (inactive)

COc1ccccc1-c1cc(=O)c2c(OC)cccc2o1
cell viability (log2) [1]: 0.121 (inactive) | cell viability (log2) [2]: -0.0186 (inactive) | cell viability (log2) [3]: 0.129 (inactive) | cell viability (log2) [4]: 0.0665 (inactive)

COc1cccc(-c2cc(=O)c3ccccc3o2)c1N
cell viability (log2) (0.025 µM, library screen: screen1, EWS-FLI1 expression: high (no doxycycline)): 0.268 (inactive) | cell viability (log2) (0.025 µM, library screen: screen1, EWS-FLI1 expression: low (doxycycline-induced shRNA knockdown)): -0.0228 (inactive) | cell viability (log2) [1]: 0.278 | cell viability (log2) [2]: -0.0268 (inactive) | cell viability (log2) [7]: 0.18 (inactive) | cell viability (log2) [8]: 0.11 (inactive) | cell viability (log2) [3]: -0.37 (active) | cell viability (log2) [4]: 0.0789 (inactive) | cell viability (log2) [13]: 0.195 (inactive) | cell viability (log2) [14]: 0.139 (inactive) | cell viability (log2) (25 µM, library screen: screen1, EWS-FLI1 expression: high (no doxycycline)): -0.0514 (inactive) | cell viability (log2) (25 µM, library screen: screen1, EWS-FLI1 expression: low (doxycycline-induced shRNA knockdown)): 0.0727 (inactive)

COc1ccccc1-c1cc(=O)c2cccc(OC)c2o1
cell viability (log2) [1]: 0.00414 (inactive) | cell viability (log2) [2]: -0.0253 (inactive) | cell viability (log2) [3]: 0.211 (inactive) | cell viability (log2) [4]: 0.0664 (inactive)

Cc1cc(OC(=O)c2c(C)cc(OC(=O)c3c(C)cc(O)cc3O)cc2O)cc(O)c1C(=O)O
cell viability (log2) [1]: 0.154 (inactive) | cell viability (log2) [2]: 0.153 (inactive) | cell viability (log2) [3]: 0.0106 (inactive) | cell viability (log2) [4]: 0.113 (inactive)

CC[n+]1c(-c2ccccc2)c2cc(N)ccc2c2ccc(N)cc21
cell viability (log2) [1]: 0.0617 (inactive) | cell viability (log2) [2]: 0.0391 (inactive) | cell viability (log2) [3]: -1.89 (active) | cell viability (log2) [4]: -0.0126 (inactive)

NCCNC(=O)Cc1ccc(NC(=O)Cc2ccc(Nc3ncnc4c3ncn4C3OC(CO)C(O)C3O)cc2)cc1 (centres undefined)
cell viability (log2) [7]: 0.211 (inactive) | cell viability (log2) [8]: 0.142 (inactive) | cell viability (log2) [13]: 0.0909 (inactive) | cell viability (log2) [14]: 0.0423 (inactive)
